In the library only some 19% were active in any assay of this set; here they are far more common.
HT1080NT lethal: qHTS for induction of synthetic lethality in tumor cells producing 2HG: qHTS for the HT-1080-NT fibrosarcoma cell line; HT-1080-NT fibrosarcoma viability, CellTiter-Glo ATP luminescence, 48 h; Potency, µM (highest dose often 46.1 µM), actives largely listed as cytotoxic; 360,000 tested, 1.6% active; AID 686970, 2013;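 also: NT is the 2HG producing partner of a matched IDH1 knockdown line; nearly all actives have a fitted effect of over 55% in size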
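Viability of the 2HG-overproducing fibrosarcoma line after 48 hours of compound exposure at 37 degrees C was determined by luminescence with CellTiter-Glo, and concentration-effect curves were then fitted and categorized.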
TDP1 cell CPT: qHTS for Inhibitors of human tyrosyl-DNA phosphodiesterase 1 (TDP1): qHTS in cells in presence of CPT; chicken DT40 Tdp1-/-;hTDP1 cells + 20 nM CPT, ATP luminescence, 48 h; Potency, µM (titrated, usually from 46.2 µM), hits mostly inhibitors; 420,000 tested, 12% active; AID 686979, 2013; also: nearly all actives have a fitted effect of over 55% in size
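Chicken DT40 Tdp1-/- cells complemented with human TDP1, 400 cells/well, exposed to compounds plus 20 nM camptothecin for at least 48 h at 37 C; viability read as ATP content by CellTiter-Glo luminescence.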
IL-1B inflam inh: qHTS for Inhibitors of Inflammasome Signaling: IL-1-beta AlphaLISA Primary Screen. AID 743279, 2014. 360,000 tested, 4.7% active. THP-1 LPS/ATP IL-1B secretion, AlphaLISA, 16 h; stronger effect = lower value. activity change, % at 57.5 µM; in the data active = activity change below about -50%; inconclusive = mostly about -30% to -49%
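Secreted IL-1B measured by AlphaLISA bead assay after 16 h compound exposure of THP-1 cells; compounds (final up to 57.5 uM) added 1 h before LPS (250 ng/mL) and ATP (1.25 mM) stimulation; lower signal means less secretion.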
HT1080 IDH1KD tx: qHTS for induction of synthetic lethality in tumor cells producing 2HG: qHTS for the HT-1080-IDH1KD cell line | HT-1080 IDH1 knockdown viability, ATP luminescence, 48 h | Potency, µM (highest dose often 46.1 µM), actives largely listed as cytotoxic | 360,000 tested, 2% active | AID 686971, 2013
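In this qHTS, HT-1080 cells depleted of IDH1 are exposed for 48 h at 37 °C to compound titrations. Toxicity is scored from CellTiter-Glo luminescence, with DMSO as full viability and medium alone as none.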
TDP1 cell noCPT: qHTS for Inhibitors of human tyrosyl-DNA phosphodiesterase 1 (TDP1): qHTS in cells in absence of CPT; DT40 Tdp1-/- hTDP1 cells, no CPT, ATP luminescence, 48 h; Potency, µM (series often up to 46.2 µM), actives largely listed as inhibitors; 420,000 tested, 15% active; also: nearly all actives have a fitted effect of over 55% in size
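Luminescent ATP content (CellTiter-Glo) served as the growth readout. Knockout chicken DT40 cells expressing human TDP1 were exposed to compounds without camptothecin for a minimum 48 hr at 37 °C.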
Numbers stand for hits; i = inactive; ? = inconclusive; nt = not tested or not shown; ! = a repeat was not active; [ ] = remark or other dose. Unless noted, calls follow the shape of the dose curve; as a rule, active = well fitted curve in the direction sought with a large enough effect; inconclusive = small, poorly fitted or top-dose-only effect, or another doubt; inactive = no such curve, though single readings can be large; an effect the other way counts as inactive or inconclusive.

SMILES	HT1080NT lethal	TDP1 cell CPT	IL-1B inflam inh	HT1080 IDH1KD tx	TDP1 cell noCPT
Cc1cc(Nc2cccc(F)c2)nc(-c2ccccc2O)n1	?	?	-61	?	?
O=C(CCl)N1c2ccccc2SCC1c1ccccc1 (configuration not stated)	4.61µM	2.59µM	-105.0	5.8µM	3.26µM
CCCCCCCCCCCCCC(=O)OC(C)C	nt	i	nt	nt	i
COc1cccc(C2=CC(c3ccc(OC)c(OC)c3OC)n3nnnc3N2)c1 (configuration not stated)	i	i	i	i	i
Cc1ccc(S(=O)(=O)c2cccc(S(=O)(=O)N3CCCC3)c2)cc1S(=O)(=O)N1CCCC1	?	20.6µM	i	i	18.4µM
Cc1ccc(Cl)cc1-c1cc(C(=O)NCc2ccccc2)[nH]n1	?	i	nt	i	i
COCCNc1cc(N2CCN(C3CCCCC3)CC2)c2noc3c2c1C(=O)c1ccccc1-3	nt	18µM	nt	nt	16µM
CN(Cc1ccccc1)C(=O)COc1cccnc1[N+](=O)[O-]	i	i	i	i	i
CCOC(=O)/C(=N/Nc1ccc(C)cc1)S(=O)(=O)c1ccc(Cl)cc1	?	16µM	?	?	?
Cc1ccc(N(CC(=O)NCCSc2ccccn2)S(=O)(=O)c2ccc(F)cc2)cc1	i	i	i	i	?
COc1ccc2sc(NC(=O)CC(C)C)nc2c1	i	?	i	i	i
CCC(=O)N1c2ccc(S(=O)(=O)NCCc3ccc(C)cc3)cc2CC1C (configuration not stated)	i	i	i	i	i
Cc1cc(C)c(C(=O)N2CCC(N3CCC(C(=O)NC(C)C)CC3)CC2)o1	i	i	i	i	i
COc1nc(OC)nc(N2CCCCCC2)n1	i	?	i	i[9.24 µM]	i
O=C(NCCN1CCOCC1)c1ccccc1N1C(=O)[C@@H]2Cc3c([nH]c4ccccc34)C(c3ccc(F)cc3)N2C1=O (some centres not stated)	i	14.6µM	i	i	?
Cc1cc(C)c2cc(CN(Cc3ccco3)C(=S)NCC3CCCO3)c(=O)[nH]c2c1 (configuration not stated)	i	18µM	i	i	16µM
Cc1cc(C(=O)COC(=O)c2ccc(CO)cc2)c(C)n1CC1COc2ccccc2O1 (configuration not stated)	i	23µM	i	i	?
COC(=O)c1ccc2c(c1)C(=O)/C(=C/c1ccc(C)cc1)O2	i	18.4µM	i	i	13µM
Fc1cc(NC(=S)NCc2ccc(CNC(=S)Nc3ccc(Cl)c(F)c3)cc2)ccc1Cl	i	?	i	i	13µM
CN(c1ccccc1)S(=O)(=O)c1cccc(NC(=O)Nc2ccc(Cl)cc2C#N)c1	i	?	i	i	23.1µM
COc1ccc(S(=O)(=O)N2CCN(c3nc(-c4cccs4)nc4ccccc34)CC2)cc1OC	nt	i	nt	nt	?
O=C(c1ccccc1)N1CCC(CC2CC(c3cccc(Br)c3)=NO2)(C(=O)NCC2CCCCC2)CC1 (configuration not stated)	i	?	i	i	?
COc1cc(C(=O)NCc2nnc(SCC(=O)Nc3nc4ccccc4s3)o2)cc(OC)c1OC	i	9.2µM	i	i	10.3µM
COCCN(C(=O)c1ccc(N(C)S(=O)(=O)c2ccc(C)cc2)cc1)c1c(N)n(CC(C)C)c(=O)[nH]c1=O	i	i	i	i	i
C=CCN(CC(O)c1cccc([N+](=O)[O-])c1)C(C)CCc1ccccc1 (configuration not stated)	i	?	i	?	21µM
SMILES	HT1080NT lethal	TDP1 cell CPT	IL-1B inflam inh	HT1080 IDH1KD tx	TDP1 cell noCPT
CCCOc1ccc(C(=O)NCCC(=O)NCCCC(=O)O)cc1	i	i	i	i	i
CC1(C)CC(=O)c2cc(C(=O)Nc3ccc(Br)cc3)c(=O)[nH]c2C1	nt	i	nt	nt	i
Cc1c(C)n(C)c2ccc(C(=O)NCc3cccc(F)c3)cc12	nt	23µM	nt	nt	16µM
CCOC(=O)C1CCCN(CC(=O)Nc2c(C(=O)OC)[nH]c3ccc(C)cc23)C1 (configuration not stated)	i	?	i	i	23µM
CCN1C(=O)[C@H]2[C@@H](c3ccc(-c4cccc(Cl)c4)cc3)N[C@@](CC(C)C)(C(=O)OC)[C@H]2C1=O	i	18µM	i	i	12µM
CC(C)N1CC2(CC(c3ccc(Cl)cc3Cl)=NO2)CN1C(=O)c1ccc(C(C)(C)C)cc1 (configuration not stated)	i	15µM	i	i	12µM
Cc1ncc(S(=O)(=O)c2ccc(Cl)cc2)c(-c2ccccc2)n1	i	i	i	i	i
CCOC(=O)c1c(C)oc2c1c(C=NCC1CCCO1)c(O)c1ccccc12 (configuration not stated)	i	?	i	i	18µM
C[C@@H]1CC[C@]2(C(=O)O)CC[C@]3(C)C(=CCC4[C@]56CC[C@@](O)(OC5)C(C)(C)C6CC[C@]43C)C2[C@H]1C (some centres not stated)	?	13µM	i	?	18µM
O=c1ccn([C@@H]2O[C@H](COS(=O)(=O)O)[C@@H](O)[C@H]2O)c(=O)[nH]1	i	5.17µM	i	i	4.11µM
COc1ccc(C2CC(C)=C(C#N)S(=O)(=O)C2C#N)cc1 (configuration not stated)	i	i	i	i	i
O=C(c1cccc(S(=O)(=O)Nc2ccc(F)cc2)c1)N1CCCC1	i	i	i	i	i
CNCCC(=O)N1c2ccccc2CCc2ccc(NC(=O)OC)cc21	i	?	i	i	?
COCc1cc(C)nc(SCc2ccc(Cl)cc2)c1C#N	i	i	i	i	i
CCn1c(SCC(=O)Nc2cccc(C)c2)nc2nc3c(cc2c1=O)COC(C)(C)C3	i	25.9µM	-83.0	i	18.4µM
CCOc1ccc(CCN2C(=S)N([C@@H](Cc3ccccc3)CN3CCC[C@@H]3CN3C(=S)NC[C@@H]3Cc3ccc(O)cc3)C[C@@H]2CC(C)C)cc1	i	9.2µM	i	i	9.2µM
O=S1(=O)CCOC[C@H](c2ccccc2)N1Cc1cccc(F)c1	i	?	i	i	12.6µM!
CCOC(=O)c1cc(-c2ccccc2)n(CC(=O)Nc2cc(OC)cc(OC)c2)c1C	i	21µM	i	i	16µM
COc1ccccc1CNC(=O)CSc1ccccc1	i	i	i	i	i
O=C(CSc1nnc2c(n1)[nH]c1ccc(F)cc12)NCc1ccc(F)cc1	i	i	i	i	i
CCC12CN3CC(C)(CN(C1)C3c1ccc(O)cc1O)C2=O (configuration not stated)	nt	i	nt	nt	i
OC[C@H]1O[C@@H](n2cnc3c(N[C@H]4C[C@H]5CC[C@@H]4C5)ncnc32)[C@H](O)[C@@H]1O	nt	i	nt	nt	i
Cc1cc2c(c(=O)n1Cc1ccc3c(c1)OCO3)C(c1cccnc1)C(C#N)=C(N)O2 (configuration not stated)	i	i	i	i	i
CCN1C(=O)[C@@H]2[C@@H](c3ccc(-c4ccccc4)cc3)N3CCC[C@@]3(C(=O)OC)[C@@H]2C1=O	i	21µM	i	i	?
CC(C)C(=O)NC(Nc1cccc2cccnc12)C(Cl)(Cl)Cl (configuration not stated)	i	14.6µM	i	i	13µM
CCC(C)c1ccc(OCCCCN2CCOCC2)cc1 (configuration not stated)	i	?	i	i	i
Cc1nn(Cc2ccc(C(=O)Nc3ccccc3C(F)(F)F)o2)c(C)c1Br	i	?	i	i	?
